Reference: PubChem BioAssay (NCI)
“And” between values parts separate entries of the source, which are not always exact repeats. Equal values may be shown once. The panel holds about 79,000 compounds, 15% with a hit somewhere; the sample as a whole holds those more often. Some compounds were tested as several samples or in several runs, with calls that do not always agree. The source made the active and inactive calls. Cut-off read from the data, not from the text of the source: active = growth inhibition above about 70%; inactive = the rest.

Tests used:
[1] = NCI Yeast Anticancer Drug Screen. Data for the rad52 strain (AID 147);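 note: 0% = growth of vehicle-treated control cultures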; conditions: S. cerevisiae rad52 mutant growth inhibition, stronger effect = higher value
Procedure, shortened: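 Read-out: growth inhibition versus vehicle-treated controls. Cells were a DNA repair-deficient yeast strain treated with compounds.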

[2] = NCI Yeast Anticancer Drug Screen. Data for the wt1 strain (AID 149);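 note: 0% = growth of vehicle-treated wt1 cultures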; conditions: S. cerevisiae wt1 strain (SPY 50644) growth inhibition, stronger effect = higher value
Procedure, shortened: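 Measured: growth of wt1 yeast under compound versus vehicle treatment, reported as inhibition.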

[3] = NCI Yeast Anticancer Drug Screen. Data for the rad50EPP+ strain (AID 151);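 note: 0% = growth of vehicle-treated control cultures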; conditions: S. cerevisiae rad50 mutant strain, stronger effect = higher value
Procedure, shortened: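 Growth inhibition read against vehicle controls in rad50EPP+ yeast, a strain altered in DNA damage repair, after compound exposure.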

[4] = NCI Yeast Anticancer Drug Screen. Data for the mgt1 strain (AID 153); conditions: S. cerevisiae mgt1 mutant growth inhibition, stronger effect = higher value
Procedure, shortened: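 mgt1 yeast grown with test compound; read-out is growth inhibition versus vehicle-treated cultures.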

[5] = NCI Yeast Anticancer Drug Screen. Data for the rad50 strain (AID 155);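 note: 0% = growth of vehicle-only cultures of the same strain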; conditions: S. cerevisiae rad50 strain growth inhibition, stronger effect = higher value
Procedure, shortened: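 Growth of the mutant yeast was measured after compound exposure and referenced to vehicle-treated cultures.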

[6] = NCI Yeast Anticancer Drug Screen. Data for the mec2-1 strain (AID 157); conditions: S. cerevisiae mec2-1 strain, stronger effect = higher value
Procedure, shortened: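 Yeast mec2-1 mutant treated with compound. Readout: growth inhibition vs vehicle controls.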

[7] = NCI Yeast Anticancer Drug Screen. Data for the rad14 strain (AID 159);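 note: 0% = growth of vehicle-treated control cultures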; conditions: S. cerevisiae rad14 strain growth inhibition, stronger effect = higher value
Procedure, shortened: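 Here, inhibition of yeast growth was measured after compound exposure, using a strain with a genetic defect in DNA damage repair and vehicle-treated cultures as the reference.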

[8] = NCI Yeast Anticancer Drug Screen. Data for the sgs1 mgt1 strain (AID 161);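 note: 0% = growth of cultures given vehicle only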; conditions: S. cerevisiae sgs1 mgt1 strain, stronger effect = higher value
Procedure, shortened: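 Inhibition of yeast growth, normalised to vehicle-treated controls, is reported for a strain bearing genetic alterations in DNA damage repair.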

[9] = NCI Yeast Anticancer Drug Screen. Data for the CLN2oe strain (AID 163);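 note: 0% = growth of vehicle-only control cultures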; conditions: S. cerevisiae CLN2oe strain, stronger effect = higher value
Procedure, shortened: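 Read-out: yeast growth inhibition, expressed relative to vehicle-only controls. The strain bears an engineered cell-cycle alteration.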

[10] = NCI Yeast Anticancer Drug Screen. Data for the cln2 rad14 strain (AID 165);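 note: 0% = growth equal to vehicle treated cultures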; conditions: S. cerevisiae cln2 rad14 strain, stronger effect = higher value
Procedure, shortened: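 cln2 rad14 yeast strain; compound exposure; growth inhibition read vs vehicle controls.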

[11] = NCI Yeast Anticancer Drug Screen. Data for the bub3 strain (AID 167); conditions: S. cerevisiae bub3 mutant strain, stronger effect = higher value
Procedure, shortened: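 Whole-cell yeast assay. The mutant strain was incubated with compounds, and growth inhibition was determined by comparison with vehicle-treated cells.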

[12] = NCI Yeast Anticancer Drug Screen. Data for the mlh1 strain (AID 171);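 note: 0% = growth of vehicle-treated control cultures of the same strain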; conditions: S. cerevisiae mlh1 strain growth inhibition, stronger effect = higher value
Procedure, shortened: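 Read-out: growth inhibition versus vehicle controls. Strain: engineered yeast with a defined DNA repair or cell cycle defect, compound-treated.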

[13] = NCI Yeast Anticancer Drug Screen. Data for the sgs1 strain (AID 173);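 note: 0% = growth of vehicle-only control cultures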; conditions: S. cerevisiae sgs1 mutant, stronger effect = higher value
Procedure, shortened: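 Read-out: yeast growth inhibition relative to vehicle controls, following compound exposure of a strain with a defined DNA repair/cell cycle alteration.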

[14] = NCI Yeast Anticancer Drug Screen. Data for the mlh1 rad18 strain (AID 175); conditions: S. cerevisiae mlh1 rad18 strain growth inhibition, stronger effect = higher value
Procedure, shortened: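 Yeast w/ defined DNA-repair lesions; compound exposure; growth vs vehicle controls → % inhibition.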

[15] = NCI Yeast Anticancer Drug Screen. Data for the rad18 strain (AID 177); conditions: S. cerevisiae rad18 mutant growth inhibition, stronger effect = higher value
Procedure, shortened: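 Readout: growth inhibition vs vehicle controls. Cells: genetically altered yeast strain, DNA repair defect.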

[16] = NCI Yeast Anticancer Drug Screen. Data for the wt2 strain (AID 169);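 note: 0% = growth of vehicle-treated yeast cultures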; conditions: S. cerevisiae wt2 strain growth inhibition, stronger effect = higher value
Procedure, shortened: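 Read-out: growth inhibition versus vehicle-treated control cultures after compound exposure of the yeast strain.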

[17] = at 5.0 µM (retest, dose inferred, filed as 0.5)
[18] = at 50.0 µM (retest, dose inferred, filed as 5.0)

Measured: growth inhibition

C=C1C(=O)OC2CC1C(OC(C)=O)C/C(C)=C/CC/C(C)=C\CCC2(C)O (stereo not drawn)
inactive: [1]; at 1.2 µM -5% | [1]; at 3.7 µM 1% | [1]; at 11.0 µM 15% | [1]; at 33.0 µM 33% | [2]; at 1.2 µM 3% | [2]; at 3.7 µM 11% | [2]; at 11.0 µM 13% | [2]; at 33.0 µM 30% | [3]; at 1.2 µM 15% | [3]; at 3.7 µM 42% | [3]; at 11.0 µM 40% | [3]; at 33.0 µM 31% | [3]; at 100.0 µM 18% | [4]; at 1.2 µM -14% | [4]; at 3.7 µM 3% | [4]; at 11.0 µM 13% | [4]; at 33.0 µM 28% | [5]; at 1.2 µM -3% | [5]; at 3.7 µM 9% | [5]; at 11.0 µM 17% | [5]; at 33.0 µM 40% | [6]; at 1.2 µM 11% | [6]; at 3.7 µM 17% | [6]; at 11.0 µM 23% | [6]; at 33.0 µM 37% | [7]; at 1.2 µM 5% | [7]; at 3.7 µM 17% | [7]; at 11.0 µM 31% | [7]; at 33.0 µM 44% | [9]; at 1.2 µM -17% | [9]; at 3.7 µM 9% | [9]; at 11.0 µM 20% | [9]; at 33.0 µM 13% | [10]; [17] 6% and 31% | [11]; at 1.2 µM 6% | [11]; at 3.7 µM -8% | [11]; at 11.0 µM 4% | [11]; at 33.0 µM 24% | [12]; at 1.2 µM -5% | [12]; at 3.7 µM 19% | [12]; at 11.0 µM 28% | [12]; at 33.0 µM 51% | [13]; at 1.2 µM 13% | [13]; at 3.7 µM 27% | [13]; at 11.0 µM 40% | [13]; at 33.0 µM 55% | [15]; at 1.2 µM -15% | [15]; at 3.7 µM 1% | [15]; at 11.0 µM 15% | [15]; at 33.0 µM 49%
36% (inactive) and 90% (active): [11]; [17]
18% (inactive) and 82% (active): [6]; [17]
24% (inactive) and 85% (active): [5]; [17]
active: [1]; at 100.0 µM 88% | [2]; at 100.0 µM 85% | [4]; at 100.0 µM 80% | [5]; at 50.0 µM 81.5% and 88.8% | [5]; at 100.0 µM 86% | [6]; [18] 79% and 99% | [6]; at 50.0 µM 81.7% and 91.2% | [6]; at 100.0 µM 89% | [7]; at 100.0 µM 87% | [8]; at 50.0 µM 71.2% and 87.9% | [9]; at 100.0 µM 85% | [10]; at 50.0 µM 78.8% and 89.3% | [11]; [18] 85% and 99% | [11]; at 50.0 µM 84.5% and 90.7% | [11]; at 100.0 µM 85% | [12]; at 100.0 µM 89% | [13]; at 100.0 µM 90% | [14]; [18] 97% | [14]; at 50.0 µM 85.5% and 86.8% | [15]; at 100.0 µM 91%
60% (inactive) and 95% (active): [14]; [17]
24% (inactive) and 99% (active): [8]; [17]
67% (inactive) and 99% (active): [8]; [18]
63% (inactive) and 98% (active): [5]; [18]
51% (inactive) and 97% (active): [10]; [18]

O=c1ssc(=Nc2ccccc2)n1-c1ccccc1
active: [3]; at 100.0 µM 80% | [5]; [18] 99% | [5]; at 50.0 µM 99.5% and 99% | [5]; at 100.0 µM 72% | [6]; [18] 97% and 98% | [6]; at 50.0 µM 99.8% and 99.5% | [8]; [18] 99% and 100% | [8]; at 50.0 µM 98.2% and 99.3% | [11]; [18] 99% and 100% | [11]; at 50.0 µM 99.5% and 99.7% | [13]; at 100.0 µM 79% | [14]; [18] 99% and 82% | [14]; at 50.0 µM 95.4% and 98.7%
75% (active) and 8% (inactive): [14]; [17]
inactive: [1]; at 1.2 µM 10% | [1]; at 3.7 µM 9% | [1]; at 11.0 µM 5% | [1]; at 33.0 µM 20% | [1]; at 100.0 µM 62% | [2]; at 1.2 µM -3% | [2]; at 3.7 µM -5% | [2]; at 11.0 µM -4% | [2]; at 33.0 µM 0% | [2]; at 100.0 µM 11% | [3]; at 1.2 µM 6% | [3]; at 3.7 µM 3% | [3]; at 11.0 µM 3% | [3]; at 33.0 µM 32% | [4]; at 1.2 µM 0% | [4]; at 3.7 µM 2% | [4]; at 11.0 µM 0% | [4]; at 33.0 µM 12% | [4]; at 100.0 µM 39% | [5]; at 1.2 µM 9% | [5]; at 3.7 µM 5% | [5]; [17] 23% and 20% | [5]; at 11.0 µM 2% | [5]; at 33.0 µM 29% | [6]; at 1.2 µM -6% | [6]; at 3.7 µM -3% | [6]; [17] -2% and 5% | [6]; at 11.0 µM -3% | [6]; at 33.0 µM 5% | [6]; at 100.0 µM 33% | [7]; at 1.2 µM 5% | [7]; at 3.7 µM 4% | [7]; at 11.0 µM 1% | [7]; at 33.0 µM 11% | [7]; at 100.0 µM 30% | [8]; [17] 49% and 27% | [9]; at 1.2 µM 2% | [9]; at 3.7 µM -4% | [9]; at 11.0 µM -4% | [9]; at 33.0 µM 7% | [9]; at 100.0 µM 30% | [11]; at 1.2 µM -5% | [11]; at 3.7 µM -9% | [11]; [17] 12% and 1% | [11]; at 11.0 µM -7% | [11]; at 33.0 µM 6% | [11]; at 100.0 µM 37% | [16]; at 1.2 µM -9% | [16]; at 3.7 µM -15% | [16]; at 11.0 µM -9% | [16]; at 33.0 µM -9% | [16]; at 100.0 µM 15% | [12]; at 1.2 µM 7% | [12]; at 3.7 µM 4% | [12]; at 11.0 µM 2% | [12]; at 33.0 µM 17% | [12]; at 100.0 µM 48% | [13]; at 1.2 µM -15% | [13]; at 3.7 µM 7% | [13]; at 11.0 µM -6% | [13]; at 33.0 µM 34%

Nc1cc(N)c(N=Nc2cccc3c(S(=O)(=O)O)cccc23)cc1N=Nc1cc([N+](=O)[O-])ccc1O
inactive: [1]; at 1.2 µM 32% | [1]; at 3.7 µM 26% | [1]; at 11.0 µM 17% | [1]; at 33.0 µM -23% | [1]; at 100.0 µM 56% | [2]; at 1.2 µM 7% | [2]; at 3.7 µM 13% | [2]; at 11.0 µM 7% | [2]; at 33.0 µM 8% | [2]; at 100.0 µM 19% | [3]; at 1.2 µM -11% | [3]; at 3.7 µM 3% | [3]; at 11.0 µM -4% | [3]; at 33.0 µM -4% | [3]; at 100.0 µM 38% | [4]; at 1.2 µM -19% | [4]; at 3.7 µM 8% | [4]; at 11.0 µM 9% | [4]; at 33.0 µM 12% | [4]; at 100.0 µM 65% | [5]; at 1.2 µM 15% | [5]; at 3.7 µM 10% | [5]; [17] 46% | [5]; at 11.0 µM 8% | [5]; at 33.0 µM 6% | [5]; [18] 61% | [5]; at 50.0 µM 38.5% | [5]; at 100.0 µM 54% | [6]; at 1.2 µM 1% | [6]; at 3.7 µM -11%
